# Several values for one entry are separate records, joined by “and”; a condition that tells them apart may be missing. Identical values can stand only once. Among all 16,000 compounds or so, about 5,700 (36%) were called active. Not shown: some 24% with an inconclusive outcome. Calls come from the whole dose curve; as a rule, active = well fitted curve in the direction sought with a large enough effect; inconclusive = small, poorly fitted or top-dose-only effect, or effect the other way; inactive = no such curve, though single readings can be large or run the other way. Some of the results follow.
# Biological target: Cytochrome P450 1A2 (Homo sapiens) (UniProt P05177)
# Sequence (P05177 whole entry, looked up): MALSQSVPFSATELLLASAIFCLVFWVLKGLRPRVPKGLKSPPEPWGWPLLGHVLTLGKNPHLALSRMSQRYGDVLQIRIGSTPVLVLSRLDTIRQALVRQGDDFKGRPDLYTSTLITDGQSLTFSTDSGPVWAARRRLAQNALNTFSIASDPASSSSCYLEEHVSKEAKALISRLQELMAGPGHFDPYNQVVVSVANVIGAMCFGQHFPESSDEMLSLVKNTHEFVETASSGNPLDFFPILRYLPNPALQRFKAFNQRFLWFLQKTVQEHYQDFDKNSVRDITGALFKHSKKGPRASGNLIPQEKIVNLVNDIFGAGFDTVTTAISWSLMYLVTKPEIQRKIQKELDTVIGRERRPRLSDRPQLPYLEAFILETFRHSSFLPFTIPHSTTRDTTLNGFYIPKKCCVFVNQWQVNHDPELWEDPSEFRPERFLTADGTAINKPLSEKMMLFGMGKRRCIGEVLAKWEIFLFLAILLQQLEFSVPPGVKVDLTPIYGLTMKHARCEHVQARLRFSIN
# Experiment: Cytochrome panel assay with activity outcomes
# Conditions: recombinant CYP, pro-luciferin dealkylation, luminescence, p450-cyp1a2; series mostly up to 57.1 µM
# % is set by controls: 0 for no effect and ±100 for the full control effect.
SMILES,"activity, negative = inhibition",AC50
COC(=O)c1[nH]c2cc(OC)ccc2c1NC(=O)c1ccc2c(c1)OCO2,–,2.51 µM (active)
C=CC[C@@H]1C=C[C@@H](O/N=C(/C)CCC(=O)OC[C@@H]2O[C@H](C#Cc3ccccc3)C=C[C@@H]2Oc2ccc(C)cc2)[C@@H](CO)O1,4% [at 11.4 µM] (inactive),–
O=C(Nc1cccc2nsnc12)c1ccc(-c2cccc(Cl)c2)o1,–,2 µM (active)
Cc1ccc(-n2nc3c(c2NC(=O)c2cccs2)CSC3)cc1,–,1.58 µM (active)
Cc1cc(C(=O)c2cnc(/N=C/N(C)C)s2)cc(C)c1O,–,12.6 µM (active)
O=S(=O)(c1ccc(Br)cc1)N1CCN(S(=O)(=O)c2ccc(Br)cc2)CC1,-11.2% [at 11.4 µM] (inactive),–
Cc1noc(NS(=O)(=O)c2cccc3c(N(C)C)cccc23)c1C,–,inactive
COc1ccc(/C=C/C(=O)NCc2cn(C)nc2C)cc1COc1ccc(Br)cc1,–,inactive
O=S(=O)(c1ccccc1)N1CCC2(CCN(c3ncccn3)CC2)CC1,–,inactive
CCNc1ncc2nc(-c3cn(C)c4ccccc34)c(=O)n(C)c2n1,–,0.1 µM (active)
O=C(O)C/C(=C\c1ccco1)C(=O)O,-11.8% [at 2.29 µM] (inactive),–
C=Cc1c(C)c2cc3[nH]c(cc4nc(cc5nc(cc1[nH]2)C(C)=C5CCC(=O)O)C(CCC(=O)O)=C4C)c(C)c3C=C,–,6.31 µM (active)
CC(=O)O[C@H]1CC[C@@]2(C)C(=CC[C@@H]3[C@@H]4CC[C@H](c5cc(C(F)(F)F)n(C(C)=O)n5)[C@]4(C)CC[C@@H]32)C1,-13.7% [at 11.4 µM] (inactive),–
Cc1ccc(Cn2cccc(NC(=O)NCc3ccccc3)c2=O)cc1,–,inactive
NCc1ccc(S(N)(=O)=O)cc1,–,inactive
COCCCNC(=O)C1CC(=O)N(Cc2ccc(OC)cc2)C1 (stereo not given),–,inactive
O=C1CCCN1CC(CN1CCOCC1)Sc1nnnn1-c1ccccc1 (stereo not given),–,inactive
Cc1nnc(-c2cnn(-c3ccccc3)c2N)n1Cc1ccc(F)cc1,–,inactive
O=C(Nc1ccc(S(=O)(=O)N2CCCCC2)cc1)c1ccc(CN2CCc3ccccc3C2)cc1,–,inactive
Cc1ccccc1-c1ccc2ncnc(N3CCN(C)CC3)c2c1,–,3.16 µM (active)
COCC(=O)N1CCC2(CC1)CN(C(=O)Nc1ccc(OC)cc1)C2,–,inactive
COc1ccc(C(=O)N2CCC3(CCCN(Cc4ccncc4)C3)CC2)cc1,–,inactive
CSc1n[nH]c(-c2sccc2OCc2ccc(C)cc2)n1,–,1.41 µM (active)
O=C(NCc1ccccc1)c1onc(CSc2ccc(F)cc2)c1C(=O)NCCCN1CCOCC1,–,inactive

SMILES,"activity, negative = inhibition",AC50
COCC(=O)N1CCC2(CC1)CN(C(c1ccccc1)c1ccccc1)C2,–,inactive
c1ccc([C@H](CCN2CCCC2)c2ccccn2)cc1,-14.8% [at 11.4 µM] (inactive),–
CSc1nc2ccccc2cc1/C=C(\C#N)c1ccccc1,–,2.82 µM (active)
N#CC(C#N)=NNc1ccc2cn[nH]c2c1,–,1.26 µM (active)
NS(=O)(=O)c1cc2c(cc1Cl)=NC(CCC(=O)O)=NS=2(=O)O,4.98% [at 11.4 µM] (inactive),–
C=C1C(=O)C=C2CN(C(=O)c3ccccc3)[C@@](Cc3ccc(F)cc3)(C(=O)OC)[C@@H]12,–,15.8 µM (active)
CS(=O)(=O)N1CCC2(CC1)CN(C(c1ccccc1)c1ccccc1)C2,–,inactive
O=C(Nc1ccc(Cl)c(C(F)(F)F)c1)C1CCCN(S(=O)(=O)c2cnc[nH]2)C1 (stereo not given),–,15.8 µM (active)
O=C(c1cc(-c2ccncc2)nc2ccccc12)N1CCN(c2ccc(N3CCOCC3)nn2)CC1,–,inactive
CC(=O)N1CCC2(CCCN(c3ccccn3)C2)CC1,–,inactive
Cc1c2cccc(Sc3ccccc3)c2c2c3c(cccc13)[S+](c1ccccc1)C2 (stereo not given),-17.3% [at 2.29 µM] (inactive),–
N#Cc1ccc(CN2CCC3(CC2)CCN(C(=O)c2ccncc2)CC3)cc1,–,inactive
Cc1ccccc1OCCCn1c(=O)sc2ccccc21,–,3.16 µM (active)
CCC(=O)NC(=S)Nc1ccc(S(=O)(=O)NC(C)=O)cc1,–,inactive
Cc1cccc(Nc2ccccc2C(=O)OCC(=O)NCc2ccco2)c1C,–,12.6 µM (active)
CC1(C)O[C@H]2C[C@@H]3[C@H]4CCC5=CC(=O)CC[C@@]5(C)[C@]4(F)[C@@H](O)C[C@@]3(C)[C@@]2(C(=O)CCl)O1,–,inactive
COC(=O)[C@@]1(Cc2ccc(F)cc2)[C@H]2c3cc(C(=O)N4CCCC4)n(Cc4ccc(Cl)c(C(F)(F)F)c4)c3C[C@H]2CN1C(=O)c1ccccc1,–,inactive
Cc1ccccc1NC(=O)C(C)c1cccc(C(=O)c2ccccc2)c1 (stereo not given),–,11.2 µM (active)
N=C(N)SCC(=O)O,-10.2% [at 2.29 µM] (inactive),–
CN(CC(=O)Nc1ccc(F)c(F)c1)S(=O)(=O)c1cccc2nsnc12,–,15.8 µM (active)
CC(C)CO/N=C1/C[C@@H](O)[C@@H](O)[C@@H]2[C@@H]3C(=O)N(C[C@@H]4CCCO4)C(=O)[C@H]3CC[C@@H]12,-0.346% [at 11.4 µM] (inactive),–
Cn1cc([N+](=O)[O-])c(C(=O)Nc2cc(Oc3cccnc3)cc([N+](=O)[O-])c2)n1,–,11.2 µM (active)
Cc1cc(C)nc(SCCc2cccc[n+]2C)n1,-18.6% [at 2.29 µM] (inactive),–
O=C(Nc1ccccc1)c1cc(-c2ccccc2Cl)no1,–,0.794 µM (active)

SMILES,"activity, negative = inhibition",AC50
NC(=O)NC(=O)Nc1ccccc1Cl,–,4.47 µM (active)
O=C1C2CCCN2C(c2ccc(F)cc2)N1c1nccs1 (stereo not given),–,3.16 µM (active)
O=C(NNS(=O)(=O)c1cc(Cl)cc(Cl)c1)c1sccc1-n1cccc1,–,2 µM (active)
CCOC(=O)N1CCN(C(=O)CNCc2cccs2)CC1,–,inactive
O=C(O)/C=C1\NC(=O)c2ccccc21,–,inactive
CCCCOC(=O)CSc1nnc(-c2cc(OC)c(OC)c(OC)c2)o1,–,31.6 µM (active)
CC(C)Oc1ccc2c(=O)c3cc(C(=O)O)ccc3oc2c1,–,inactive
CCc1cc2c(nc1CC)CCN(CC/C(C)=N/OC[C@@H](O)[C@@H]1O[C@@H]3OC(C)(C)O[C@@H]3[C@H]1O)C2,-14.1% [at 11.4 µM] (inactive),–
Cc1ccc(OC(=O)c2cccc(C(=O)Oc3ccc(C)cn3)n2)nc1,–,inactive
CC(C)=NO[C@@H](C)c1cn([C@H](CO)Cc2ccccc2)nn1,-7.23% [at 11.4 µM] (inactive) and -1.97% [at 11.4 µM] (inactive),–
c1cncc(-c2nc(N3CCNCC3)c3ccccc3n2)c1,–,2.51 µM (active)
CC(C)NNC(=O)c1ccncc1,–,inactive
O[C@@](CCN1CCCCC1)(c1ccccc1)C1CCCCC1,–,inactive
O=C(CCNS(=O)(=O)c1ccc2c(c1)CCC(=O)N2)NCc1ccc2c(c1)OCO2,–,inactive
C1CCN(CC[C@@H]2CCCCN2)CC1,-7.33% [at 11.4 µM] (inactive),–
Cc1c(N2CCCC2)cc2c(c1NC(=O)c1ccccc1Cl)C(C)(C)CC2(C)C,-13.1% [at 2.29 µM] (inactive),–
CO[C@@H]1COC(=O)C/C=C\[C@@H](C)[C@@H]2C=C[C@H](O)[C@@H](COC(=O)CCC[C@H]1C)O2,1.73% [at 11.4 µM] (inactive),–
c1c[nH]c(CN2CCOCC2)n1,6.41% [at 11.4 µM] (inactive),–
N[C@@H](Cc1nn[nH]n1)C(=O)O,-8.69% [at 11.4 µM] (inactive),–
Cc1cccc(CNc2ncnc3ccc(-c4cccnc4)cc23)c1,–,0.316 µM (active)
CC(=O)N1CCC2(CC1)CN(Cc1ccccc1)C2,–,inactive
C=C(C)[C@H]1CC=C(C)/C(=N/NC(=O)CNc2ccccc2OC)C1,–,15.8 µM (active)
CCc1ccccc1NC(=O)c1ccc(-n2c(C)ccc2C)cc1,–,14.1 µM (active)
CCOC(=O)C(C)Sc1nnc(CNC(=O)c2ccc(OC)cc2)n1C1CCCCC1 (stereo not given),–,inactive

SMILES,"activity, negative = inhibition",AC50
Cc1ncc([N+](=O)[O-])n1CCO,-3.67% [at 25.6 µM] (inactive),–
Clc1ccc([C@H](Cn2ccnc2)OCc2csc3c(Cl)cccc23)c(Cl)c1,–,6.31 µM (active)
CN(CCc1ccc(Cl)c(Cl)c1)CCN1CCCCCC1,–,31.6 µM (active)
N#CC1=C(SCC(N)=O)NC2=C(C(=O)c3ccccc32)C1c1ccc(Cl)cc1 (stereo not given),–,0.631 µM (active)
COc1ccc(C(=O)NC2CCN(C(=S)Nc3cccc(C)c3)CC2)cc1,–,inactive
O=C(c1cc(C(F)(F)F)cc(C(F)(F)F)c1)N1CCC2(CC1)CN(c1ccccn1)C2,–,inactive
COC(=O)c1cnn(C(=O)c2cc(OC)ccc2Br)c1N,–,28.2 µM (active)
Cc1nc2ncnn2c(C)c1CCC(=O)NCCC1=CCCCC1,–,inactive
CCOC(=O)C1CCCN(C(=O)CCn2nc(-c3ccccc3)ccc2=O)C1 (stereo not given),–,inactive
Cn1c(C(=O)O)c(CC(=O)NCC2COc3ccccc3O2)c2ccccc21 (stereo not given),–,inactive
CCCOc1ccc(-c2nc(N)n[nH]2)cc1,–,15.8 µM (active)
CCn1nnnc1SCC(=O)NC1CCCC1,–,inactive
COc1ccc(NC(=O)C(F)(F)F)cc1OC,–,12.6 µM (active)
COC(=O)[C@@H]1C[C@H]1[C@@H](NC(=O)c1ccccc1)c1ccccc1,–,5.01 µM (active)
CN1C(=O)C[C@H](c2ccccc2)C1=O,–,inactive
O=C(NCCN1CCN(Cc2ccccc2)CC1)C1CC(=O)N(C2CCCC2)C1 (stereo not given),–,inactive
CC(=O)N[C@H](c1ccccc1)[C@@]1(C)C[C@@H]1[C@@H](C)C(=O)Nc1ccc2ccccc2c1,–,15.8 µM (active)
CNc1ncnc2c1ncn2[C@@H]1O[C@H](CO)[C@@H](O)[C@@H]1O,13.3% [at 25.6 µM] (inactive),–
Cc1ccc(/C=C/c2nnc(-c3cccs3)o2)cc1,–,8.91 µM (active)
O=c1c(-c2ccccc2)nc2cncnc2n1C1CC1,–,2 µM (active)
Cc1ccc(C(=O)c2cn(-c3ccc(F)c(Cl)c3)nn2)cc1,–,inactive
C/C(=N\NC(=O)c1cccc(Br)c1)c1ccc(Br)cc1,–,0.282 µM (active)
CC1CCCN(CC(O)COCC2COc3ccccc3O2)C1 (stereo not given),–,inactive

# From PubChem BioAssay AID1851 (National Center for Advancing Translational Sciences (NCATS), 2009)
